{"source": "PubChem BioAssay (NCATS)", "note": "Where “and” joins values, the source holds several entries; their conditions need not be identical. Equal entries are not always repeated. Records with an inconclusive call do not appear. Some structures have more than one record in an assay (separate samples or runs), and their calls can disagree. Calls of active or inactive are those of the source. Calls come from the whole dose curve; as a rule, active = well fitted inhibition curve with a large enough effect; inconclusive = small, poorly fitted or top-dose-only effect; inactive = flat fitted curve, though single readings scatter. % is set by controls: 0 for no effect and ±100 for the full control effect; potency is the fitted concentration of half-maximal effect.", "data": [{"assay": "P-glycoprotein substrates identified in KB-8-5-11 adenocarcinoma cell line, qHTS therapeutic library screen (AID 1346987); note: nearly all actives have a fitted effect of over 65% in size", "conditions": "KB-8-5-11 (P-gp overexpressing) viability, CellTiter-Glo, 72 h; series mostly up to 44.5 µM; activity change, negative = cytotoxicity: at the top concentration", "outline": "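In this qHTS, P-gp-rich KB-8-5-11 cells received library compounds across a concentration range. Viability was quantified by luminescence after 72 h at 37 degree C.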", "values": [{"compound": "C[C@@H](N)c1ccc(C(=O)Nc2ccnc3[nH]ccc23)cc1", "Potency": "inactive"}, {"compound": "NCC1CCC(C(=O)O)CC1", "note": "(centres undefined)", "Potency": "inactive"}, {"compound": "CC(C)c1c(C(=O)Nc2ccccc2)c(-c2ccccc2)c(-c2ccc(F)cc2)n1CC[C@H](O)C[C@@H](O)CC(=O)O", "activity change, negative = cytotoxicity": "-21.6% (inactive)"}, {"compound": "Cc1cnc(Nc2cccc(CN3CCOCC3)c2)nc1Nc1cccc(S(=O)(=O)NC(C)(C)C)c1", "Potency": "inactive and 4.11 µM (active)"}, {"compound": "Nc1ccc(-c2ccc3ncc4ccc(=O)n(-c5cccc(C(F)(F)F)c5)c4c3c2)cn1", "Potency": "1 nM (active) and 36.6 nM (active)"}, {"compound": "COc1c(C)c2c(c(O)c1CC=C(C)CCC(=O)O)C(=O)OC2", "Potency": "6.62 µM (active)"}, {"compound": "O=C(Nc1ccc(OC(F)(F)F)cc1)c1sccc1NCc1ccnc2ccccc12", "activity change, negative = cytotoxicity": "-22.6% (inactive)"}, {"compound": "CCOc1ccccc1N=Nc1c(C)[nH]n(-c2nc(-c3ccccc3)cs2)c1=O", "outcome": "inactive"}, {"compound": "CN1CC(=O)NC1=NC(=O)Nc1cccc(Cl)c1", "activity change, negative = cytotoxicity": "-4.64% (inactive)"}, {"compound": "Cc1nc2c([nH]1)CCN(C(=O)c1ccc(NC(=O)c3ccccc3-c3ccccc3)cc1)c1ccccc1-2", "Potency": "inactive"}, {"compound": "C=CC[N+]1([C@H]2C[C@H]3[C@@H]4CC[C@H]5C[C@H](O)[C@@H](N6CCOCC6)C[C@]5(C)[C@@H]4CC[C@]3(C)[C@H]2OC(C)=O)CCCC1", "outcome": "inactive"}, {"compound": "C[C@@H](O)[C@H]1C(=O)N2C(C(=O)OCOC(=O)C(C)(C)C)=C(SC3CN(C4=NCCS4)C3)[C@H](C)[C@H]12", "activity change, negative = cytotoxicity": "9.96% (inactive)"}, {"compound": "CNc1nc(Nc2ccc(C(=O)N3CCOCC3)cc2OC)ncc1Cl", "activity change, negative = cytotoxicity": "-23.4% (inactive)"}, {"compound": "COc1cc2c(cc1OC)CC(=O)N(CCCN(C)C[C@H]1Cc3cc(OC)c(OC)cc31)CC2", "activity change, negative = cytotoxicity": "-9.37% (inactive)"}]}]}
